Assay outcomes deposited in PubChem BioAssay by National Center for Advancing Translational Sciences (NCATS).
This is a sample that favours compounds with a hit; in the whole collection about 3.1% have one here.
Tau fibril FP – tau fibrillization inhibition (FP). K18 P301L tau heparin fibrillization, Alexa594 FP, 6 h. Potency, µM (top dose mostly 57.7 µM), without a hit: at the highest dose activity, negative = inhibition, actives largely listed as inhibitors. hit rate 0.39% among 280,000. P10636; further: nearly all actives have a fitted effect of over 55% in size
Target sequence (P10636 561-689 P618L limits assumed): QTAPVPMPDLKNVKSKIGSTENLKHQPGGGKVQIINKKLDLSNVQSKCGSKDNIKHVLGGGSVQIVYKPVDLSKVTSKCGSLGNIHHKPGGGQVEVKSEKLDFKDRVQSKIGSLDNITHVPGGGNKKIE
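Recombinant K18 P301L […], labeled with Alexa 594 at 0.24 uM over 15 uM unlabeled; heparin inducer 20 uM final; 37 C, 6 hr; FP endpoint.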
Tau fluor counter – counter-screen for tau fibril formation inhibitors; tau K18 P301L Alexa594 fluorescence, heparin fibrillization; Potency, µM (series often up to 57.7 µM), for inactives: top-dose activity change, negative = decrease; hit rate 0.93% among 280,000; AID 1463; further: nearly all actives have a fitted effect of over 55% in size
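Human tau K18 P301L (15 uM unlabeled, 0.24 uM Alexa 594-labeled) in 100 mM sodium acetate pH 7 with 20 uM heparin, 6 hr at 37 C. ThT 30 uM added, 1 hr ambient; Alexa 594 FP and total fluorescence read at 555/632 nm.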
TRb SRC2 PPI – disrupts binding of human TR beta to SRC2 | P10828 | AID 1469 | hit rate 0.065% among 280,000 | TRbeta-SRC2 peptide binding, fluorescence polarization; receptor liganded with 1 µM T3 | Potency, µM (series often up to 106 µM), inactives show at the highest dose activity change, negative = inhibition, actives largely listed as inhibitors;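 further: plate controls were bound peptide for no effect and peptide without receptor for full effect; nearly all actives have a fitted effect of over 50% in size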
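Polarization signal, normalized between peptide-alone and full complex controls, measured compound effects on T3-liganded human TRb LBD (0.6 uM) binding 20 nM Texas Red SRC2 peptide after 5 hr.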
Tau ThT inhib – inhibitors of human tau fibril formation, thioflavin T binding; P10636; recombinant tau K18 P301L (four-repeat tau fragment), heparin-induced fibrillization, ThT fluorescence; Potency, µM (titrated, usually from 57.4 µM), for the others: at the highest dose activity, negative = inhibition, hits mostly inhibitors; hit rate 2.1% among 270,000; AID 1460; further: nearly all actives have a fitted effect of over 55% in size
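In this qHTS, human K18 P301L tau is incubated with compound and heparin for 6 hr at 37 C, and Thioflavin T fluorescence then reports fibril load.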
TR SRC2 fluor cs – alters Texas Red total fluorescence, flagging assay interference; TRb/SRC2 Texas Red total fluorescence interference; Potency, µM (titrated, usually from 106 µM), without a hit: top-dose fluorescence change, negative = quenching; hit rate 0.29% among 280,000; active means well fitted curve in either direction with a large enough effect; inconclusive means small, poorly fitted or top-dose-only effect
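Flags fluorescent or light-absorbing compounds by total fluorescence, S + 2P, at 555 nm excitation and 632 nm emission. Mixture: 20 nM Texas Red SRC2 peptide, 0.6 uM human TRb LBD, 1 uM T3, 5% DMSO; compound exposure 5 h at ambient temperature.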
GoLoco inh red – inhibitors of human Gai1-RGS12 GoLoco interaction (red fluorophore); Gai1:RGS12 GoLoco peptide FP, rhodamine, 10 min; hit rate 0.44% among 230,000; P63096; Potency, µM (titrated, usually from 61.6 µM), inactives show at the top dose activity, negative = inhibition, usual class: inhibitors; active means well fitted inhibition curve with a large enough effect, not every such curve was filed as active; inactive means no such curve, though single readings can be large or run the other way; further: nearly all actives have a fitted effect of over 30% in size
Target sequence (P63096 whole entry, looked up): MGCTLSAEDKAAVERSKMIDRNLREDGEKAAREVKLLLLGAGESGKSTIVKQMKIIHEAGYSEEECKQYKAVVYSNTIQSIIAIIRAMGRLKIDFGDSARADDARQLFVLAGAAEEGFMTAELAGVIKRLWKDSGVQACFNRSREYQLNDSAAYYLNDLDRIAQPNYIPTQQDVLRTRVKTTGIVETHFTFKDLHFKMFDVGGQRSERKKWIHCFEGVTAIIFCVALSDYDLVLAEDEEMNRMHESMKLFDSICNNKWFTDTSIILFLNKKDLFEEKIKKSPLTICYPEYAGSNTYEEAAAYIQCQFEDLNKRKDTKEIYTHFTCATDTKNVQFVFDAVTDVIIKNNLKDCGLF
Starred values were filed as active, the others as inactive; ? = inconclusive; / = no result shown; ! = not confirmed by another sample; [ ] = another dose, or the depositor's remark. Unless noted, the call rests on the fitted dose curve; in most records, active means well fitted curve in the direction sought with a large enough effect; inconclusive means small, poorly fitted or top-dose-only effect, or another doubt; inactive means no such curve, though single readings can be large; an effect the other way counts as inactive or inconclusive. Unless noted, on the % scale 0 is the no-effect control and ±100 the full control effect; potency means the concentration at half of the fitted maximal effect.

SMILES	Tau fibril FP	Tau fluor counter	TRb SRC2 PPI	Tau ThT inhib	TR SRC2 fluor cs	GoLoco inh red
CC(=O)Nc1c2sscc-2n(C)c1=O	?	-18%	7%	16µM*	-15%	-11%
CSc1ccc(C(=O)C2CCCN(CCCn3cccn3)C2)cc1 (stereo not drawn)	-5%	-3%	-11%	-9%	1%	3%
Cc1c(Cl)c(=O)oc2cc(OP(=O)(OCCCl)OCCCl)ccc12	/	/	-8%	/	-1%	5%
Oc1ccc(/C=N/NP(=S)(c2ccccc2)c2ccccc2)c(O)c1O	?	?	6%	25µM*	-4%	7%
CN(C)[C@@H]1C(=O)C(C(N)=O)=C(O)[C@@]2(O)C(=O)C3=C(O)c4c(O)cccc4[C@@](C)(O)[C@H]3[C@H](O)[C@@H]12	11µM*	?	?	6.3µM*	16µM*![quencher]	-33%
CN(C)P(=O)(N(C)C)N(C)C	/	/	3%[201 µM]	/	-1%[201 µM]	/
NC1=NC(c2cccnc2)n2c(nc3ccccc32)N1 (stereo not drawn)	2%	2%	-2%	4%	0%	-3%
O=C1NC(=O)N(c2ccccc2)C(=O)/C1=C/c1ccc(Sc2ccccc2)o1	-6%	-9%	?	?	22%	46%
O=c1[nH]c2ccccc2c(=O)n1-c1ccc(Cl)c(Cl)c1	-1%	-13%	-7%	-1%	3%	/
CS(=O)(=O)c1ncc(Cl)c(C(=O)Nc2c(C(=O)Nc3ccccc3)oc3ccccc23)n1	-7%	-28%	-5%	8.9µM*	6%	/
O=C(Nc1ccc(Br)cc1)c1cccc(S(=O)(=O)N2CCc3ccccc32)c1	?	?	0%	10%	-1%	/
CCCOP(=O)(OCCC)C(NC(=O)c1cc(OC)c(OC)c(OC)c1)c1ccccc1 (stereo not drawn)	-2%	-5%	-2%	-7%	-1%	11%
CN(C)C1C(=O)C(C(N)=O)=C(O)[C@@]2(O)C(=O)C3=C(O)c4c(O)cccc4[C@](C)(O)C3C(O)C12 (stereo partly drawn)	?	?	4%	?	-17%	-4%
CCCCNCC(O)c1ccc(O)cc1 (stereo not drawn)	/	/	-8%	/	0%	1%
O=C(c1ccc2nc(-c3ccco3)c(-c3ccco3)nc2c1)N1CCC2(CC1)OCCO2	20µM*	?	-7%	8.9µM*	-22%	-14%
CC(C)N1CCN(c2ccc(O)cc2)CC1	?	-21%	-11%	25µM*	1%	-21%
O=c1[nH]c(=S)[nH]c(O)c1N=Nc1ccc(S(=O)(=O)N2CCc3ccccc32)cc1	9%	?	-7%	5µM*	-1%	6%
CNC(=O)Oc1cccc2c1OC(C)(C)C2O (stereo not drawn)	/	/	-1%[201 µM]	/	2%[201 µM]	/
COc1cc2c(cc1O)C[C@H]1NCCc3cc4c(c-2c31)OCO4	-4%	?	-5%	14µM*	-5%	6%
O=C1C=CC(=O)c2c(O)cccc21	?	7.1µM*[quencher]	?	11µM*	8.9µM*[quencher]	-6%
CCCCC[CH2][Hg][S]C1=C2N=CNC2NC(N)=N1 (stereo not drawn)	/	/	/	/	/	-71%[14.2 µM]
CC(C)[C@@]1(NC(=O)[C@@H]2C[C@@H]3c4cccc5[nH]cc(c45)C[C@H]3N(C)C2)O[C@@]2(O)[C@@H]3CCCN3C(=O)[C@H](Cc3ccccc3)N2C1=O	?	2.8µM*[quencher]	5%	?	-1%	9%
CN1C(=O)N(C)C(=O)C(CCc2ccncc2)(CCc2ccncc2)C1=O	0%	-3%	-4%	-6%	-1%	17%
COc1ccc(C(=O)O)cc1OC	1%	-4%	-1%	0%	1%	32µM*
Cc1ccc(N2C(=O)NC(=O)/C(=C\c3ccsc3)C2=O)cc1C	4%	-15%	-11%	?	5%	30%
SMILES	Tau fibril FP	Tau fluor counter	TRb SRC2 PPI	Tau ThT inhib	TR SRC2 fluor cs	GoLoco inh red
Cc1cc(C(=O)O)sc1C(N)C(=O)O (stereo not drawn)	-15%	-16%	1%	?	-1%	-14%
c1cc(CCN2CCCC2)ccn1	-4%	0%	-9%	-6%	-5%	7.1µM*
CN1C(=O)C(=Cc2ccc(N3CCOCC3)c([N+](=O)[O-])c2)C(=O)N(C)C1=O	-6%	-18%	4%	?	0%	-16%
Brc1ccc2[nH]cc(/C=N/N3CCCCC3)c2c1	16%	11µM*[quencher]	5%	?	4%	15%
C[C@H]1CCC/C=C/C2C[C@H](O)C[C@H]2[C@H](O)/C=C/C(=O)O1 (stereo partly drawn)	-6%	-4%	6%	3%	-2%	5%
O=c1c(O)c(-c2ccc(O)c(O)c2)oc2c(O)c(O)cc(O)c12	7.9µM*	?	4%	3.5µM*	-2%	2%
COC(C(=O)C(O)C(C)O)C1Cc2cc3cc(OC4CC(OC5CC(O)C(OC)C(C)O5)C(OC(C)=O)C(C)O4)c(C)c(O)c3c(O)c2C(=O)C1OC1CC(OC2CC(OC3CC(C)(O)C(OC(C)=O)C(C)O3)C(O)C(C)O2)C(O)C(C)O1 (stereo not drawn)	/	/	10%	/	-1%	-4%
CCCCn1c(NC(=O)c2ccco2)c(C(=O)OCC)c2nc3ccccc3nc21	16µM*	-26%	?	13µM*	-1%	3%
O=c1[nH]c(=S)[nH]c(O)c1N=Nc1ccc(SC(F)F)cc1	-16%	-20%	-6%	3.5µM*	-6%	16%
O=C1NC(=O)N(c2ccccc2F)C(=O)/C1=C/c1ccc(Sc2nc3ccccc3[nH]2)o1	-22%	-11%	?	13µM*	45µM*[fluorescent]	-180%
CC(C)[N+](C)(CCC(C(N)=O)(c1ccccc1)c1ccccc1)C(C)C	-1%	-1%	0%	-1%	1%	5µM*!
CCN(CC)c1ccc(N=Cc2c(O)n(-c3ccccc3C)c(=O)[nH]c2=O)cc1	0%	-30%	-24%	20µM*	-1%	8%
O=C1NC(=O)N(Cc2ccccc2)C(=O)/C1=C/C=C/c1ccco1	?	-26%	18%	10µM*	17%	267%
COc1cc(CN=Cc2c(O)n(C(C)(C)C)c(=O)[nH]c2=O)cc(OC)c1	4%	-14%	-2%	-6%	-4%	-2%
